Results on ten sequences are retold here after PMC5700166.

Where a chain is given by its changes, count along the chain named.

What all share (test): protein-binding microarray (PBM); PBM: ~300 nM protein, 6 mM HEPES pH 7.8, 80 mM KCl, 0.5 mM EDTA, 0.5 mM EGTA, 6% glycerol, 35 ng/ul poly-dIdC, 1% milk, 1 h, room temperature; Ap Aiptasia and Nv Nematostella (sea anemones) / Co Capsaspora / Aq Amphimedon (sponge) / Dm Drosophila / Hu human; RHD is the Rel homology domain; high values mean tight binding
Holding throughout (conditions): dsDNA, one strand shown

For one assay, the target named is T1, GST-Ap-NF-kB RHD (Exaiptasia pallida (Aiptasia), UniProt A0A913YAJ5 2-422).
T1 sequence: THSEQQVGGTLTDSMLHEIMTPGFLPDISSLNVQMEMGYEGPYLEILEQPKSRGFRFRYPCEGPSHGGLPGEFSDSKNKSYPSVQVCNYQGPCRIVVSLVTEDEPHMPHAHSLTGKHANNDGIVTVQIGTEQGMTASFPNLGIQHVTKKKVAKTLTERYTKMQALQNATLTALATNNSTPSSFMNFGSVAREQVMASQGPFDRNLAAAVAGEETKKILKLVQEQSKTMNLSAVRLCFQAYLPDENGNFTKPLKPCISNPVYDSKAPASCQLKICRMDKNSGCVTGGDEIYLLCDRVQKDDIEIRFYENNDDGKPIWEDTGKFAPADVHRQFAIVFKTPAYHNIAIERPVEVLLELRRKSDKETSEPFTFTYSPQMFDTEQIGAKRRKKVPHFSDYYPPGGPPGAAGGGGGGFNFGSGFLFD

Assay [1] deals with T2, GST-Nv-NF-kB (Cys allele) (Nematostella vectensis, UniProt E5G601 2-411).
T2 sequence: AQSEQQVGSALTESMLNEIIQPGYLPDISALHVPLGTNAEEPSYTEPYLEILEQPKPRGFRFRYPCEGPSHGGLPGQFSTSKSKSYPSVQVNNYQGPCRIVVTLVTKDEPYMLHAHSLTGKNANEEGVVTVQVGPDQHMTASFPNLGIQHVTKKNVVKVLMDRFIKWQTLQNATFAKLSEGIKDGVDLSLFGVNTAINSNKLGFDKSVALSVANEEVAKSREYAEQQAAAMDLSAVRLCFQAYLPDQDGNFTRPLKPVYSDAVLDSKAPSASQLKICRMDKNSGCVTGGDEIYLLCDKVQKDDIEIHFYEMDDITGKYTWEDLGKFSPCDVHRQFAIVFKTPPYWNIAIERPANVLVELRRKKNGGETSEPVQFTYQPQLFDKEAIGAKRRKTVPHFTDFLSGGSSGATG

Assay [2] addresses T3, GST-Nv-NF-kB (Ser allele) (Nematostella vectensis, UniProt A7UNT2 2-411).
T3 sequence: T2 sequence with Q21R, C66S, S207N, E215Q, V217A, E225K, A268E, D399E

Another assay concerns the target T4, GST-Co-NF-kB (Capsaspora owczarzaki, UniProt F1ARL5 200-546).
T4 sequence: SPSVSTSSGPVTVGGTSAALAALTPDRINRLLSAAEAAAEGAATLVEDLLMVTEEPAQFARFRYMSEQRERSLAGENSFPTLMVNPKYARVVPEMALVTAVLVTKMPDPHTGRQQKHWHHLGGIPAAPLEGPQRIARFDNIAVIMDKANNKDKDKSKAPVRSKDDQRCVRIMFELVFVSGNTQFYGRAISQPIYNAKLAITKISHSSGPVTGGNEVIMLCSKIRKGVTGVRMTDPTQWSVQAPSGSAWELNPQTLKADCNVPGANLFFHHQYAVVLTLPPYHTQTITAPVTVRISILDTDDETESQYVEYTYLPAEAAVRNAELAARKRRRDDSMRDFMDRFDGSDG

A further assay has as its target T5, GST-Dm-Relish (Drosophila melanogaster, UniProt Q94527 99-473).
T5 sequence: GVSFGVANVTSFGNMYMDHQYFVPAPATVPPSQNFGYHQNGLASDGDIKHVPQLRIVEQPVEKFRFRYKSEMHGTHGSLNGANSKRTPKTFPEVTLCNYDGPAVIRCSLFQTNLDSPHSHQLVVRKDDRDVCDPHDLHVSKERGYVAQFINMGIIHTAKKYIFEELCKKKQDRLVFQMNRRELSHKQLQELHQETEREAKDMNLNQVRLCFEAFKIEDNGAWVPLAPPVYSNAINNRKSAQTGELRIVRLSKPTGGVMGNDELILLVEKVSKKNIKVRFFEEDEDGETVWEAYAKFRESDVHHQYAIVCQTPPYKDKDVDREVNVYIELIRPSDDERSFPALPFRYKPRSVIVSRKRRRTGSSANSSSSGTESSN

A further assay concerns the target T6, GST-Aq-NF-kB (Amphimedon queenslandica, UniProt A9Y5G7 2-389).
T6 sequence: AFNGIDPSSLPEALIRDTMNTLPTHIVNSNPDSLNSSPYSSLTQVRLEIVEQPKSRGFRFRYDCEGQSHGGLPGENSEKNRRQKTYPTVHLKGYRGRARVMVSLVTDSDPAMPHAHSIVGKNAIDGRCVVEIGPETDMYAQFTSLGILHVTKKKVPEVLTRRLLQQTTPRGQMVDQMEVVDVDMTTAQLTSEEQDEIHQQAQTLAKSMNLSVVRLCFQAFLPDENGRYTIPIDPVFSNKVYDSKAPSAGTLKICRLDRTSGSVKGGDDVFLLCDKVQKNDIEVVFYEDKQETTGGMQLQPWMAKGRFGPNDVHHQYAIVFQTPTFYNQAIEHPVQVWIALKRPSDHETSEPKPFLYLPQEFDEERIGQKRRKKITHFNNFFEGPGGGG

For a further assay, the target named is GST-Hu-p50 (Homo sapiens, UniProt P19838 7-356).
GST-Hu-p50, sequence (P19838 7-356): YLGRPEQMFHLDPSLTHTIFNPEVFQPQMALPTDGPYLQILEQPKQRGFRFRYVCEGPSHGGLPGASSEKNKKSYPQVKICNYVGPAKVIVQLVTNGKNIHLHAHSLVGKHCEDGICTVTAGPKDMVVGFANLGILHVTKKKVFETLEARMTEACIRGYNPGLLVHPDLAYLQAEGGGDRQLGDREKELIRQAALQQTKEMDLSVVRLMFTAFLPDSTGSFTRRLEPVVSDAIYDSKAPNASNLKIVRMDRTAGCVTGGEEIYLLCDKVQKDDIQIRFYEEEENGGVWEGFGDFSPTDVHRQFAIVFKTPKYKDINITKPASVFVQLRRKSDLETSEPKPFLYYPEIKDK

Take “CCGATTAACATCAGGGGAATTAATGATGTTAATCGGGTCTTGATTCGCTTGACGCTGCTG”: the binding signal with GST-Ap-NF-kB RHD was found to be 6.97 z-score; in assay [1], 9.44 z-score; in assay [2], 10.2 z-score; in the assay with GST-Co-NF-kB, 7.92 z-score; with GST-Dm-Relish, 7.21 z-score; in the assay with GST-Aq-NF-kB, 6.31 z-score. In the assay with GST-Hu-p50, this sequence showed a binding signal of 6.52 z-score.

On to “CCGATTAACATCAGGGGGGAATATGATGTTAATCGGGTCTTGATTCGCTTGACGCTGCTG”, for which the binding signal with GST-Ap-NF-kB RHD was 7.1 z-score; in assay [1] it was 6.54 z-score; in assay [2] it was 7.41 z-score; in the assay with GST-Co-NF-kB it was 10.2 z-score; with GST-Dm-Relish it was 5.21 z-score; with GST-Aq-NF-kB, 6.44 z-score. Also, the binding signal with GST-Hu-p50 turned out to be 6.79 z-score.

Take “CCGATTAACATCAACAATTCCCCTGATGTTAATCGGGTCTTGATTCGCTTGACGCTGCTG”: the binding signal with GST-Ap-NF-kB RHD was determined as 7.89 z-score; in assay [1], 8.85 z-score; in assay [2] it was 10.8 z-score; in the assay with GST-Co-NF-kB it was 7.14 z-score; with GST-Dm-Relish, 5.11 z-score; with GST-Aq-NF-kB, 5.93 z-score. In addition, in the assay with GST-Hu-p50, the binding signal is 6.81 z-score.

As to “CCGATTAACATCACTTTTCCCCCTGATGTTAATCGGGTCTTGATTCGCTTGACGCTGCTG”, the binding signal with GST-Ap-NF-kB RHD was 6.53 z-score; in assay [1], 7.4 z-score; in assay [2] it was 8.95 z-score; with GST-Co-NF-kB it was 10.8 z-score; with GST-Dm-Relish, 3.73 z-score; with GST-Aq-NF-kB it was 5.27 z-score. The binding signal with GST-Hu-p50 was determined as 6.51 z-score.

Consider “CCGATTAACATCACATAATCCCCTGATGTTAATCGGGTCTTGATTCGCTTGACGCTGCTG”, for which the binding signal stood at 7.93 z-score with GST-Ap-NF-kB RHD; 9.03 z-score in assay [1]; 9.99 z-score in assay [2]; 3.86 z-score with GST-Co-NF-kB; 6.27 z-score with GST-Dm-Relish; 6.55 z-score in the assay with GST-Aq-NF-kB. This sequence showed a binding signal with GST-Hu-p50 of 6.8 z-score.

With “CCGATTAACATCAAACAATCCCCTGATGTTAATCGGGTCTTGATTCGCTTGACGCTGCTG”, the binding signal is 7.46 z-score with GST-Ap-NF-kB RHD; 7.94 z-score in assay [1]; 9.07 z-score in assay [2]; 3.49 z-score with GST-Co-NF-kB; 5.32 z-score in the assay with GST-Dm-Relish; 6.2 z-score with GST-Aq-NF-kB. In the assay with GST-Hu-p50, this sequence gave a binding signal of 6.29 z-score.

“CCGATTAACATCAGGGGGAAGTATGATGTTAATCGGGTCTTGATTCGCTTGACGCTGCTG”: the binding signal with GST-Ap-NF-kB RHD worked out at 5.44 z-score; in assay [1] it was 6.23 z-score; in assay [2] it was 7.96 z-score; in the assay with GST-Co-NF-kB, 8.17 z-score; in the assay with GST-Dm-Relish, 5.72 z-score; in the assay with GST-Aq-NF-kB, 5.16 z-score. Moreover, in the assay with GST-Hu-p50, the binding signal came to 5.57 z-score.

As to “CCGATTAACATCAGTAAATCCCATGATGTTAATCGGGTCTTGATTCGCTTGACGCTGCTG”, the binding signal in the assay with GST-Ap-NF-kB RHD amounted to 1.49 z-score; in assay [1] it was 1.09 z-score; in assay [2] it was 1.18 z-score; with GST-Co-NF-kB it was 1.48 z-score; with GST-Dm-Relish it was 7.4 z-score; with GST-Aq-NF-kB, 2.3 z-score. Moreover, the binding signal in the assay with GST-Hu-p50 stood at 1.94 z-score.

With “CCGATTAACATCAGGGGAGTTACTGATGTTAATCGGGTCTTGATTCGCTTGACGCTGCTG”, the binding signal worked out at 5.46 z-score in the assay with GST-Ap-NF-kB RHD; 4.25 z-score in assay [1]; 4.83 z-score in assay [2]; 3.43 z-score in the assay with GST-Co-NF-kB; 7.83 z-score in the assay with GST-Dm-Relish; 5.17 z-score in the assay with GST-Aq-NF-kB. The sequence also gave a binding signal with GST-Hu-p50 of 4.45 z-score.

Turning to “CCGATTAACATCACCCTTCCCCCTGATGTTAATCGGGTCTTGATTCGCTTGACGCTGCTG”, the binding signal in the assay with GST-Ap-NF-kB RHD was determined as 4.54 z-score; in assay [1] it was 4.49 z-score; in assay [2], 5.26 z-score; in the assay with GST-Co-NF-kB, 5.61 z-score; with GST-Dm-Relish it was 2.99 z-score; with GST-Aq-NF-kB, 4.32 z-score. The sequence also returned a binding signal in the assay with GST-Hu-p50 of 4.43 z-score.
